Assay outcomes deposited in PubChem BioAssay by National Center for Advancing Translational Sciences (NCATS).
Hits are enriched below; roughly 14% of the tested compounds scored in any of these assays.
NS1 inh – influenza NS1 inhibition; Potency, µM (top dose mostly 46.1 µM), without a hit: at the highest dose activity, positive = more growth; actives 0.4% (n = 270,000); AID 2326; calls by dose curve; note: potency is the fitted concentration of half-maximal effect; actives are rising curves; nearly all actives have a fitted effect of over 50% in size
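OD600 was taken as the measure of yeast growth restored by compound in an NS1-expressing S. cerevisiae strain. Cells had been washed out of glucose medium and diluted 1:100 into galactose -URA medium, pH 6.0.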
Shiga inhibitor – inhibitors of Shiga toxin in Vero cells; Vero cells, Shiga toxin protein synthesis inhibition reporter; actives 9.2% (n = 290,000); inhibition, % at 38.7 µM; in the data active = inhibition mostly above about 28%, no sharp cut-off; inactive = mostly below about 43%; note: 0% is about no effect
LmPK inh – LmPK (Leishmania mexicana) enzyme inhibition | purified LmPK, Kinase-Glo ATP luminescence, 1 h | actives 0.37% (n = 290,000) | AID 1721 | Potency, µM (titrated, usually from 57.5 µM), without a hit: at the top dose activity change, negative = inhibition, hits mostly inhibitors | Q27686; note: potency is the fitted concentration of half-maximal effect; % is set by controls: 0 for no effect and ±100 for the full control effect
Target sequence (Q27686 whole entry, looked up): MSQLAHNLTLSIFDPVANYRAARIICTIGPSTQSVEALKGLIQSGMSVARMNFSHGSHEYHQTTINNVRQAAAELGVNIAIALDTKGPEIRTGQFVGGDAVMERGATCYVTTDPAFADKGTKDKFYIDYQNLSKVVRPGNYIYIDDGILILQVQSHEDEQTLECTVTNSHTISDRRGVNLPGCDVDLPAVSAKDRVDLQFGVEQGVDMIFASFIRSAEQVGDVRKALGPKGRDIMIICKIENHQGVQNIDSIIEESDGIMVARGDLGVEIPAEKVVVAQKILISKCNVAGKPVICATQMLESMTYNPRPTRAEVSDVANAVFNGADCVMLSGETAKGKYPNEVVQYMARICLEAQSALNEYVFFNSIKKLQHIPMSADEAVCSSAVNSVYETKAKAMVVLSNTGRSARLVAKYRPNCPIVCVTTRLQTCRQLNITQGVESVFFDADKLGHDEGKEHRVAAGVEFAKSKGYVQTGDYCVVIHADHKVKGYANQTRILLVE
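Pyruvate kinase activity monitored as ATP production (luciferase luminescence). Conditions: 0.1 nM enzyme, 0.5 mM PEP, 0.1 mM ADP, 1 h, RT; normalized against uninhibited and no-enzyme wells.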
Giardia FBPA inh – inhibitors of Giardia lamblia fructose-1,6-bisphosphate aldolase; A8B2U2; purified Giardia FBPA; Potency, µM (series often up to 59.6 µM), for inactives: at the highest dose activity, negative = inhibition, usual class: inhibitors; actives 0.71% (n = 290,000); AID 2451; note: potency is the fitted concentration of half-maximal effect; % is set by controls: 0 for no effect and ±100 for the full control effect; nearly all actives have a fitted effect of over 55% in size
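40 nM FBPA preincubated 10 min at RT with compound (up to 57.5 uM final), then substrate plus GAPDH/TPI/NAD/arsenate coupling and diaphorase/resazurin added. Fluorescence read after 20 min at RT, 525/598 nm.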
Cycloheximide cs – affects cycloheximide protein synthesis inhibition readout, counter-screen; cell reporter, cycloheximide protein synthesis inhibition counterscreen; max response, %; actives 12% (n = 300,000); AID 2314; in the data active = max response mostly above about 13%, no sharp cut-off; inactive = mostly below about 14%; note: read at 38.3 µM for the half of the compounds with a filed dose; 0% is about no effect
* = called active by the depositor; i = inactive; ? = inconclusive; . = no result shown; [ ] = another dose, or the depositor's remark. Unless noted, calls come from the whole dose curve; as a rule, active = well fitted curve in the direction sought with a large enough effect; inconclusive = small, poorly fitted or top-dose-only effect, or another doubt; inactive = no such curve, though single readings can be large; an effect the other way counts as inactive or inconclusive.

SMILES	NS1 inh	Shiga inhibitor	LmPK inh	Giardia FBPA inh	Cycloheximide cs
O=C(CCCc1ccccc1)N1CCc2ccccc21	-10%	109*	-7%	2%	49*
O=C(O)c1cccc(NC(=O)c2ccccc2)c1	16%	.	.	.	.
Cc1cccn2c(=O)c(/C=N/O)c(N3CCOCC3)nc12	.	-10	5%	4%	-2
O=NN(Cc1ccc(Cl)cc1)[C@@H](C(=O)O)c1ccccc1	-6%	.	.	.	.
Cc1ccc(NC(=O)c2c(C)nn(-c3ccccc3)c2Cl)cc1	-16%	66*	0%	1%	35*
CCCS(=O)(=O)N1CCCC(C(=O)NCC(OC)OC)C1 (centres undefined)	.	-10	-1%	7%	6
C/C(=N\NC(=O)C1CC1)c1ccc2c(c1)OCCO2	-1%	44	-4%	4%	28*
O=C(Nc1ccc(OCC(=O)N2CCOCC2)cc1)c1cccc(Cl)c1	5%	26*	-10%	3%	20
Cc1cc(NC(=O)CSc2nnc(CNC(=O)c3ccccc3)o2)no1	2%	-7	-2%	.	5
Cc1ccc2nc(-c3sc4nc(C)ccc4c3N)[nH]c2c1	11%	44*	-2%	?	33*
COc1ccc(/C(N)=N/OC(=O)c2ccco2)cc1OC	.	113*	-11%	2%	39*
Cn1cc(Cl)c(/C(N)=N/OC(=O)c2ccccc2C(F)(F)F)n1	-17%	91*	-15%	.	50*
COc1ccc(N(C(=O)C(C)C)S(=O)(=O)c2ccc3ccccc3c2)cc1	-3%	.	4%	1%	1
CCN1C(=O)[C@H]2[C@H]3[C@H](O)[C@H](O)C/C(=N/NC(=O)OCc4ccc(OC)cc4)[C@H]3CC[C@@H]2C1=O	.	.	.	-1%[12.9 µM]	.
Cc1cc(NC(=O)c2nn(C)c(C)c2Br)no1	-6%	81*	0%	.	45*
C=CCn1c(-c2ccc(Cl)cc2)c[nH]c1=S	1%	-4	7.9µM*	-27%	-1
CSc1cc2c(s1)c1cnn(Cc3ccccc3F)c(=O)c1n2C	.	-12	.	.	-11
COc1cccc(Nc2ncc3nc(-c4ccccc4)c(=O)n(C)c3n2)c1	.	.	.	-4%	.
COC(=O)[C@H](CCCN=C(N)N)NC(=O)CCCc1c(-c2ccccc2)[nH]c2c(F)cc(F)cc12	.	1	.	0%	-2
Cc1nn(-c2ccccc2)c2c1C(c1ccco1)C(C#N)=C(N)O2 (centres undefined)	-82%	55*	-1%	?	40*
COc1ccc2cc3cc(C(=O)NCCC(C)C)oc3nc2c1	-2%	51	-4%	3%	-1
CCCC(=O)Nc1ccc(NC(=O)c2ccccc2OC)cn1	-38%	23	0%	-6%	10
O=C(Cc1noc2ccccc12)Nc1ccc2ccccc2c1	1%	69*	5%	2%	32*
COc1ccc(N=Nc2nc3ccc(Br)cc3n2C)cc1	-5%	70*	-4%	?	40*
CC(C)(C)C(=O)Oc1cccc(Nc2ncnc3ccccc23)c1	-53%	10	-1%	6%	9.6*
SMILES	NS1 inh	Shiga inhibitor	LmPK inh	Giardia FBPA inh	Cycloheximide cs
CC(=O)c1ccc(N2CCN(CC(=O)Nc3ccc4c(c3)OCCO4)CC2)cc1	-20%	8	-2%	.	5
Cc1noc(C)c1C(=O)N1CCC2(CC1)CN(C(=O)Nc1cccc(F)c1)C2	.	.	.	3%	.
CC(C)CN1CCC2(CC1)CCN(C(=O)c1ccco1)CC2	.	.	.	7%	.
COc1cccc(CNc2ccc(N3CCCCC3)cc2)c1OC	?	34*	1%	?	30*
O=[N+]([O-])c1cccc(NC(=S)N2CCc3ccccc32)c1	-25%	58*	0%	.	32*
CCc1cc2c(-c3ccccc3)cc(=O)oc2cc1OCC(=O)NCC1CCC(C(=O)O)CC1 (centres undefined)	4%	10	-5%	3%	-2
Cc1cc2oc(C(=O)Nc3nonc3C)c(C)c2cc1C	3%	165*	-11%	.	57*
Cn1c(SCC(=O)NC2(C#N)CCCCC2)nnc1-c1cccnc1	11%	-14	-4%	0%	4
O=C(COc1ccc(F)cc1Br)NCc1ccccn1	-20%	61*	-4%	12%	48*
CCC(NC(=O)c1cc(COc2cncc(Cl)c2)on1)c1ccncc1 (centres undefined)	3%	1	-1%	-6%	-3
COc1ccc(C(=O)NCCCOc2cccnc2)cc1OC1CCN(C(C)=O)CC1	0%	-5	-1%	.	5
Cc1ccc(NC(=O)C(=O)Nc2ccc(C)cn2)nc1	.	85*	6%	1%	50*
Cc1cc(C(=O)Nc2ccccc2)nn1C(C)(C)C	-38%	67*	-19%	-5%	43*
Cc1cc2nc(SCC(=O)Nc3ccccc3C(=O)O)[nH]c2cc1C	.	38*	1%	5%	15
Cc1ccc2nc(SCc3nc4ccccc4c(=O)[nH]3)[nH]c2c1	.	69*	6%	-12%	27*
CCOc1ccc(N2C(=O)CC(SCCN)C2=O)cc1 (centres undefined)	-4%	76*	-28%	-24%	31*
CCOc1ccccc1NC(=O)CCCNC(=O)Cn1cnc2sc(C)c(C)c2c1=O	-6%	-4	10%	-22%	-4
COC1C(O)COC1/C=C/c1ccccc1 (centres undefined)	.	.	.	0%[12.9 µM]	.
C=CCNc1nc(C(=O)OCC)nc2ccccc12	-1%	14	-3%	-1%	10
O=C1NC(c2ccccc2)(C(F)(F)F)C(=O)N1Cc1cccnc1 (centres undefined)	-9%	96*	2%	4%	47*
O=C(N/N=C/c1ccccc1O)C1SCCCS1	.	40	6%	13%	26*
COC(=O)c1ccc(C(NC(=O)OCc2ccccc2)/C(=C/[C@@H](C)C(=O)NCc2cc(C)on2)c2cccnc2)cc1 (some centres undefined)	.	.	.	2%	.
Cc1ccc(S(=O)(=O)C2(C(=O)NCCc3ccccc3)CC2)cc1	-6%	23	-1%	-5%	5
CN1CCN(c2ccc(NC(=O)c3ccc4c(c3)OCCO4)cc2)CC1	5%	81*	-3%	-2%	36*
COc1cc(OC)c(C2CC(=O)N3CN(c4ccccc4)CSC3=C2C#N)cc1OC (centres undefined)	-85%	3	8%	?	-3
O=C(OCC(=O)c1ccccc1Br)c1ccncc1	.	63*	-14%	-1%	24*
Cn1c(=O)[nH]c(=O)c2c1nc(NN)n2CCOc1ccccc1	2%	-5	-6%	-24%	-6
COc1ccc(-n2c(C)cc(/C=C3\C(=O)NN(c4ccccc4)C3=O)c2C)cc1	12%	50*	-1%	-2%	39*
